In the supplement of paper PMC12340860:
± gives the standard deviation of the averaged measurements.

The compounds below were run on Caenorhabditis elegans infected with Nematocida parisii (assay: progeny production of N. parisii-infected C. elegans relative to uninfected control; higher = stronger inhibition of microsporidia infection (rescue of reproduction)). Details: 60 µM; incubation time 5 days; spore dose (spores/uL): 18000.
Procedure: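 C. elegans N2 L1 larvae (100 per well, 96-well plate, K-medium with 5x E. coli OP50, 1% DMSO) were infected with Nematocida parisii spores (18,000 spores/uL) that had been pre-incubated for 1 h with each BU-CMD library compound at 60 uM. Plates were incubated 5 days at 21 C with shaking. Progeny were stained with rose bengal, scanned on a flatbed scanner and counted with WorMachine. Progeny number is expressed as % of uninfected DMSO controls on the same plate; three biological replicates per compound; hits were compounds with at least 60% progeny production.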
With `COC(=O)C1=C(C)N(CCc2cc(OC)c(OC)c(OC)c2)C(=O)N[C@H]1c1ccccc1` the progeny production was 38.1 ± 18%.
`COc1ccc(C2=CC3=C(Br)C(=O)C(C)(O)C(=O)C3=CO2)cc1` (centres undefined) gave a progeny production of 80.6 ± 13%.
For `CC(=O)[C@@H]1[C@@H](C)N(Cc2ccccc2)C(=O)N[C@H]1c1cccc(C(F)(F)F)c1`, the progeny production was 33.2 ± 12%.
In the case of `C=C(C)C[C@@H](O)COc1cc2c(cc1C1(c3cc4c(cc3OC[C@H](O)CC(=C)C)OCO4)C(=O)Nc3cc(F)ccc31)OCO2`, the progeny production is reported as 20.5 ± 11%.
